# The campaign covered roughly 220,000 compounds. About 2,400 (1.1%) were called active. Another 7% or so got no clear call; they are omitted. Many of the other results were omitted from the sample, so actives are more common in it than they were. Unmarked numbers belong to inactive results. Calls follow the shape of the dose curve; as a rule, active = well fitted inhibition curve with a large enough effect; inconclusive = small, poorly fitted or top-dose-only effect, or effect the other way; inactive = no such curve, though single readings can be large or run the other way.
# Assay: qHTS Multiplex Assay to Identify Dual Action Probes in a Cell Model of Huntington: Aggregate Formation (GFP); also: nearly all actives have a fitted effect of over 60% in size
# Settings: PC12 HttQ103-GFP aggregates, Acumen cytometry, 40 h; series mostly up to 9.22 µM; activity change, negative = inhibition: at the top concentration
# Source text: NIH Chemical Genomics Center [NCGC]
# NIH Molecular Libraries Probe Production centers Network [MLPCN]
# Assay Submitter (PI): Wei Zheng
# Huntington's disease is a neurodegenerative disorder caused by a trinucleotide repeat expansion in Exon 1 of the Huntingtin gene. The CAG trinucleotide encodes glutamine and polyglutamine expansions cause cell death in selective areas of the brain. Huntington polyglutamine repeats have the tendency to form aggregates which are observable in later stages of the disease. The exact nature of the aggregates, whether toxic, protective, or insignificant, is unclear.
# A stable PC12 cell line containing a gene fusion of Exon 1 of the Huntingtin gene linked to GFP under the control of the inducible ecdysone promoter were used as the cell-based model of Huntington Disease for high throughput screening. Exon 1 of the Huntingtin gene contained an expansion of 103 polyglutamines (Q103) which, when expressed, caused cell death and distinct, bright GFP aggregates. The amount of cell death and the size and intensity of GFP aggregates increased over time and induction level. The cell death were quantified with a measurement of ATP content in the cells. A maximal 40-50% of cell death was observed when the Huntington gene was induced in this cell line.
# We optimized this assay in a homogeneous 1536 well format. A quantitative high throughput screen (qHTS) was conducted on the PC12 cells which were induced to express the toxic fusion construct. Small molecules which reduced aggregate formation were identified bu using a laser scanning cytometer calibrated to detect the aggregates in cell lysates.
# PC12 cells stably containing a construct with an ecdysone inducible promoter expressing GFP fused to the exon 1 of HTTQ103 (Huntington protein which containing a 103 ployglutamine expansion) were used.
# NCGC Assay Protocol Summary:
# Sequence, Parameter, Description
# 1, Reagent, 5 uL 1500 cells/well 1536 TC treated White clear bottom plate
# 2, Compound, 23 nL Tebufenozide inducer (100 nM final) to all columns
# 3, Compound, 23 nL 40 uM to 0.5 nM Libraries
# 5, Reagent, 5 ul ATPLite cell death assay reagent
# 6, Detector, Aggregate quantitation by Acumen Explorer
# Media consisted of phenol red free DMEM + 5% equine serum (Hyclone # SH30072.03 ), 5% supplemented Bovine Calf Serum (Hyclone # SH30074.03 ), 1x pen/strep, no G418
# Acumen Explorer was used to quantitate GFP aggregates using the following criteria: […] laser excitation, 500-530 nm emission, the PMT was set at a voltage of 450 volts, and objects ranging in size of […] in size having a signal of 6 STDEV above background were collected.
# Control columns: 1 = DMSO, 2= 2 uM teb dilns (1:1), 4 = 100 nM Teb inducer. Sample columns received 100 nM Teb.
# % is scaled to controls: 0 for no effect and ±100 for the full control effect; potency is read from the fitted curve at half-maximal effect.
Compound,"activity change, negative = inhibition",Potency
CCCCNc1nc2c(c(=O)[nH]c(=O)n2C)n1CCOc1ccccc1,15.4% [at 46.1 µM],
COc1ccc(NC(=S)Nc2ccccc2Cl)cn1,7.84% [at 46.1 µM],
CCOC(=O)c1c(C)oc(C)c(C(=O)OCC)c1=O,-16.8%,
Cc1ccc(NS(=O)(=O)c2ccc(N/N=C/c3ccccc3OCC(=O)O)c([N+](=O)[O-])c2)c(C)c1,-8.07%,
CC(C)Cc1ccc(S(=O)(=O)N2CCN(C(=O)c3ccco3)CC2)cc1,,10 µM (active)
O=C(N/N=C\c1cccc(Br)c1)c1ccccc1-n1cccc1,-0.974% [at 46.1 µM],
O=[N+]([O-])/C=C1\CCCCCN1,18.3%,
CC(CNS(=O)(=O)c1ccc(Br)cc1)CN(C)C (stereo not drawn),-16.9%,
O=C(N/N=C/c1ccccn1)c1cccnc1,-3.79%,
O=C(Nc1nncs1)c1cccc(S(=O)(=O)N2CCCCC2)c1,-10.1% [at 46.1 µM],
O=C(O)c1cccc(NC(=O)c2cc(-c3cccc(Cl)c3)nc3ccccc23)c1,14% [at 46.1 µM],
CCOC(=O)CN(C(=O)COc1nc(-c2ccccc2)cc(C)c1C#N)c1ccc(F)cc1,-11%,
CC(C)(C)c1cc(C(=O)N/N=C/c2ccc([N+](=O)[O-])s2)n[nH]1,6.94%,
O=C(N/N=C/c1ccc2c(c1)OCO2)c1ccc(Cn2cc([N+](=O)[O-])cn2)o1,16.5% [at 46.1 µM],
Cc1ccc(S(=O)(=O)N2CCN(C(=O)COC(=O)c3c(C)noc3C)CC2)c(C)c1,-9.73%,
COc1ccc(C(C)=O)cc1COc1ccc(Cl)c(C)c1,-14.3%,
CCc1cc2c(NC3CCCC3)ncnc2s1,-17.1%,
COC(=O)c1cc(NC(=O)c2cccnc2)ccc1N1CCOCC1,1.39%,
CC(C)/C=N/NC(=O)c1cc(Br)ccc1O,,8.91 µM (active)
CCOC(=O)c1cc2n(c1N)-c1ccccc1C2=O,-8.66% [at 46.1 µM],
COc1ccc2[nH]c(=S)cc(C)c2c1,19.9%,
COc1ccc(NC(=O)C2=NNC(=O)CC2)cc1S(=O)(=O)N1CCCCC1,-9.93%,
Cc1oc2c(c1C(=O)N1CCOCC1)C(=O)c1ccccc1C2=O,,10 µM (active)
COC(=O)c1ccc(NC(=O)c2ccccc2NS(=O)(=O)c2ccccc2)cc1,,11.2 µM (active)
O=C(CCCN1C(=O)/C(=C\c2ccccc2)SC1=S)Nc1ccccc1O,22.3%,
CC(NC(=S)NNS(=O)(=O)c1ccc(C(C)(C)C)cc1)c1ccccc1 (stereo not drawn),-16.9%,
O=c1c2ccccc2nc2n1C(CSCc1ccccc1)CS2 (stereo not drawn),,11.2 µM (active)

Compound,"activity change, negative = inhibition",Potency
CCCC(=O)Nc1ccc(C(=O)N/N=C/c2ccc[nH]2)cc1,-1.27% [at 46.1 µM],
CCOc1cccc(NC(=O)CC#N)c1,,1.78 µM (active)
Cc1c(C)c(C)c2[nH]c(=S)[nH]c2c1C,-19.2%,
COCCNC(=O)c1ccccc1-c1nc(-c2ccccc2Cl)no1,8.12% [at 46.1 µM],
O=C(CCCN1C(=O)/C(=C\c2ccco2)SC1=S)Nc1cccc2ccccc12,24.3%,
COc1ccc(-n2c(C)cc(C(=O)CSc3nnc(-c4cccs4)o3)c2C)cc1,,7.94 µM (active)
O=C(CN1C(=O)c2cccc3cccc(c23)C1=O)N1CCCCC1,-4.79% [at 46.1 µM],
O=C(CNC(=O)C(c1ccccc1)c1ccccc1)N/N=C\c1ccc2c(c1)OCO2,5.61% [at 46.1 µM],
CCOC(=O)c1ccc(N=C2SC(C(=O)NC)CC(=O)N2CCc2ccccc2)cc1 (stereo not drawn),-13.4%,
CC(C)=NN1C(=O)c2ccccc2NC1(C)C,8.6%,
O=C1N(c2ccccc2)C(=Nc2ccccc2)SC12CC2,-12.3%,
O=C(CNCc1cccs1)Nc1cc(S(=O)(=O)N2CCCC2)ccc1Cl,10.3%,
O=C(CSc1nc2ccccc2c(=O)n1CCCO)N1CCc2ccccc21,4.23% [at 46.1 µM],
C/C=C/C=N/NC(=O)c1ccncc1,11.7% [at 46.1 µM],
Cc1cnc(NC(=O)CSc2c(Cl)cccc2Cl)s1,-1.32% [at 46.1 µM],
CCNC(=S)N1CCN(CCN=CC2=C(O)CC(C)(C)CC2=O)CC1,-0.873%,
Nc1nnc(SCC(=O)NC2CCCc3ccccc32)s1 (stereo not drawn),-2.41%,
CCOc1cc(N2CCOCC2)c(OCC)cc1NC(=O)COc1cccc2cccnc12,,3.55 µM (active)
CCOC(=O)C1=C(N)N2C(=O)C(C)SC2=C(C(=O)OCC)C1c1cc(OC)c(OC)c(OC)c1 (stereo not drawn),-22.1%,
NC(=O)c1sc2nc3c(c(-c4ccccc4)c2c1N)CCC3,,7.08 µM (active)
O=C(Nc1nnc(COc2ccccc2)s1)Nc1ccccc1F,-6.11%,
c1ccc(-c2nnc(N3CCOCC3)c3ccccc23)cc1,-30.7%,
COC(c1ccccc1)(c1ccccc1)C(Oc1nc(C)cc(C)n1)C(=O)O (stereo not drawn),12.9% [at 46.1 µM],
O=C(O)CSCC(=O)Nc1cccc(C(F)(F)F)c1,13.9% [at 46.1 µM],
COc1ccc(-c2nc3cc([N+](=O)[O-])ccc3o2)cc1OC,-3.14%,
Cc1nc(SCC(=O)N2CCc3ccccc3C2)c2c(C)c(C)sc2n1,,14.1 µM (active)

# — PubChem BioAssay AID1688 (National Center for Advancing Translational Sciences (NCATS), 2009)
